Data on 31 compounds can be found in PubChem BioAssay AID493191 (Broad Institute, 2011).

Structures are written as SMILES. The campaign covered roughly 1,300 compounds. About 330 (25%) were called active. No rule for the calls is given here. The list is a sample of the results. Results with a measured potency or affinity are listed apart.

This assay can be described thus: growth inhibition of MALME3 cells – cell-based, CellTiter-Glo, cherry-picked, orthogonal assay for MITF inhibitor project, dose response (AID 493191). The following applies: MALME3 melanoma viability, CellTiter-Glo luminescence, 24 h; series mostly up to 35 µM; activity change, negative = inhibition: at the top concentration.
`Cc1cc(C(=O)O/N=C(\N)c2ccncc2)ccc1[N+](=O)[O-]`: the “activity change, negative = inhibition” value was 8.51% (inactive).

As for `Cc1c(NC(=O)C(C)OC(=O)c2ccc([N+](=O)[O-])s2)c(=O)n(-c2ccccc2)n1C` (stereo unspecified), the “activity change, negative = inhibition” value is -11% (inactive).

With `CCCCOc1ccc(-c2ncc([N+](=O)[O-])cn2)cc1`, the “activity change, negative = inhibition” value is 4.96% (inactive).

As to `CC(C)(C)N=Cc1cc(-c2ccccc2)sc1O`, the “activity change, negative = inhibition” value is 9.96% (inactive).

For the compound `O=C(N/N=C/c1ccc([N+](=O)[O-])o1)c1sc2ccccc2c1Cl`, the “activity change, negative = inhibition” value was -55.5% (inactive).

For the compound `C(#Cc1ccccc1)C[N+]1(CC#Cc2cccc3ccccc23)CCCC1`, the “activity change, negative = inhibition” value was -16.4% (inactive).

For the compound `CSCCNC(=O)c1ccc2nc(Cc3ccccc3F)oc2c1`, the “activity change, negative = inhibition” value was 4.87% (inactive).

Take `O=C(CSC(=S)N1CCCCC1)c1c(F)cccc1F`: the “activity change, negative = inhibition” value was -9.52% (inactive).

On to `CN(Cc1ccccc1)C1=CC(=[N+]2CCCCC2)CC(C)(C)C1`, for which the “activity change, negative = inhibition” value was -35.5% (inactive).

On to `CCOc1cccc(C(=O)NC2=NCCS2)c1`, for which the “activity change, negative = inhibition” value is -7.89% (inactive).

For the compound `CCOC(=O)N1CCC(NC(=O)C2CCCN(Cc3nc(-c4cccc(C)c4)oc3C)C2)CC1` (stereo unspecified), the “activity change, negative = inhibition” value is -2.51% (inactive).

For `[2H]C(CCOS(N)(=O)=O)c1ccc(C(C)(C)C)cc1` (stereo unspecified), the “activity change, negative = inhibition” value was -5.5% (inactive).

On to `N/C(=N\OC(=O)c1ccc([N+](=O)[O-])cc1)c1ccc(Br)cc1`, for which the “activity change, negative = inhibition” value is 8.18% (inactive).

Regarding `COc1cc(/C=C/C(=O)N2CCC=CC2=O)cc(OC)c1OC`, the “activity change, negative = inhibition” value is -34.7% (inactive).

As to `c1ccc(C[n+]2cccc3c4ccccc4ccc32)cc1`, the “activity change, negative = inhibition” value is -16.9% (inactive).

Take `CCCCN(CC)CCCNC(=O)c1cc2c(=O)n(CC)c3ccccc3c2s1`: the “activity change, negative = inhibition” value was -37.7% (inactive).

On to `CC1(C)CC(=O)C=C(NC2=CC3OC(c4ccccc4)OCC3OC2=O)C1` (stereo unspecified), for which the “activity change, negative = inhibition” value is -3.65% (inactive).

Regarding `C(=N\Nc1cc(N2CCCCC2)ncn1)/c1ccco1`, the “activity change, negative = inhibition” value was 9.75% (inactive).

Take `Clc1ccc(-c2nc(-c3ccncc3)no2)c(Cl)c1`: the “activity change, negative = inhibition” value was -4.41% (inactive).

Take `O=C(Cc1cccs1)NCc1ccc(Cl)cc1Cl`: the “activity change, negative = inhibition” value was 4.52% (inactive).

As to `CC(C)n1cc(/C=C/c2cc[n+](C)cc2)c2ccccc21`, the “activity change, negative = inhibition” value was -22.1% (inactive).

For the compound `O=C(Nc1nc(-c2ccccn2)cs1)c1ccc(F)c(S(=O)(=O)N2CCOCC2)c1`, the “activity change, negative = inhibition” value is -20.2% (inactive).

In the case of `Cc1ccc(-c2cn3cc(C)ccc3n2)cc1`, the “activity change, negative = inhibition” value is -20.9% (inactive).

Turning to `O=C(CSc1ccccn1)c1ccc2c(c1)OCO2`, the “activity change, negative = inhibition” value was 7.19% (inactive).

On to `COc1cccc(NC(=O)c2cc3c(=O)n4ccccc4nc3n(CC(C)C)c2=N)c1`, for which the “activity change, negative = inhibition” value is 1.34% (inactive).

Consider `CCOC(=O)c1cn2nc(Oc3ccccc3)ccc2n1`, for which the “activity change, negative = inhibition” value was 7.09% (inactive).

For `CCOC(=O)N1C(=O)[C@](CC)(c2ccccc2)N1C(=O)OCC`, the “activity change, negative = inhibition” value is -32.8% (inactive).

For the compound `C/C(=N\Nc1cc(N2CCOCC2)ncn1)c1ccccc1`, the “activity change, negative = inhibition” value was 5.95% (inactive).

As for `CC1(C)Cc2c(sc(NC(=O)Nc3ccccc3)c2C(N)=O)CO1`, the “activity change, negative = inhibition” value is -17% (inactive).

As for `O=S(=O)(c1ccc(Cl)cc1)N1CCN(Cc2ccc(O)c3ncccc23)CC1`, the “activity change, negative = inhibition” value was -27.6% (inactive).

On to `Cc1ccc(C)c(S(=O)(=O)N2CCN(Cc3ccc(O)c4ncccc34)CC2)c1`, for which the “activity change, negative = inhibition” value is -29.3% (inactive).
